According to PubChem BioAssay (EPA / NIEHS):
Activity calls are given as the source filed them. The calls were made as follows: active = hit-call score of the fitted dose curve at least 0.9, where 1 is the maximum; inactive = score below 0.9.

Legend:
[1] = target: CCAAT/enhancer-binding protein beta (Homo sapiens) (UniProt P17676); assay: ATG_C_EBP_CIS: Attagene CIS-FACTORIAL HepG2 Assay for human CCAAT/Enhancer Binding Protein (C/EBP) beta (AID 2282927); conditions: HepG2 Attagene cis-factorial transcription factor reporter; actives raise or lower the signal
How it was run: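 Chemical-treated HepG2 cells (24 h) bearing cis-regulated reporter constructs were processed for total RNA, then reverse transcription, PCR amplification, fluorescent primer extension and fragment analysis; gain- and loss-of-signal were fitted against DMSO.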

[2] = ATG_CMV_CIS: Attagene CIS-FACTORIAL HepG2 Assay for human CMV (Internal Marker) (AID 2282928); conditions: HepG2 CMV promoter reporter, transcription factor profiling; actives raise or lower the signal;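 also: endpoint acts as a background internal control marker rather than a target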
How it was run: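 24 h chemical treatment, HepG2 with transient multi-reporter transfection; RNA → oligo(dT) RT → PCR → 6-FAM extension → HpaI digest → CE fluorescence. Bidirectional fit, DMSO negative control.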

[3] = ATG_DR4_LXR_CIS: Attagene CIS-FACTORIAL HepG2 Assay for human Liver X Receptor (LXR), DR4 submotif (AID 2282929); conditions: HepG2 Attagene DR4 cis-reporter, mRNA transcription; AC50: actives raise or lower the signal unless noted; outcome: actives raise or lower the signal unless noted
How it was run: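 Measures endogenous transcription factor activity via a DR4-driven reporter transcript in human HepG2 cells. Compounds incubated 24 h; mRNA quantified by RT-PCR and capillary electrophoresis, analysed as gain or loss of signal versus DMSO.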

[4] = target: Aryl hydrocarbon receptor (Homo sapiens) (UniProt P35869); assay: ATG_Ahr_CIS: Attagene CIS-FACTORIAL HepG2 Assay for human Aryl Hydrocarbon Receptor (Ahr) (AID 2282930); conditions: HepG2 AhR cis-factorial reporter transcription; actives raise or lower the signal
How it was run: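 Following 24 h of chemical dosing, transfected HepG2 liver cells with cis-driven reporter units were lysed for RNA; reporter mRNA was quantified via RT-PCR and capillary electrophoresis, and responses fitted bidirectionally from DMSO.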

[5] = ATG_AP_1_CIS: Attagene CIS-FACTORIAL HepG2 Assay for human Activator Protein 1 (AP-1) (AID 2282931); conditions: HepG2 Attagene cis-factorial AP-1 reporter mRNA; actives raise or lower the signal
How it was run: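 Bidirectional concentration-response fitting against DMSO controls. Underlying signal: reporter mRNA from cis-promoter constructs in transiently transfected HepG2, measured after 24 h by RT-PCR and capillary electrophoresis.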

[6] = ATG_AP_2_CIS: Attagene CIS-FACTORIAL HepG2 Assay for human Activator Protein 2 (AP-2) (AID 2282932); conditions: HepG2 AP-2 cis-reporter, Attagene transcription factor profiling; AC50: actives raise or lower the signal unless noted; outcome: actives raise or lower the signal unless noted
How it was run: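 Cells (HepG2) transfected with promoter-driven reporter constructs, treated 24 h. Total RNA reverse-transcribed, reporter cDNA PCR-amplified, FAM-labelled by primer extension, digested, resolved by capillary electrophoresis. Activity fitted both directions versus DMSO.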

[7] = ATG_BRE_CIS: Attagene CIS-FACTORIAL HepG2 Assay for human Bone Morphogenetic Protein (BMP) Response Element (BRE) (AID 2282933); conditions: HepG2 BMP response element reporter, Attagene transcription factor profiling; actives raise or lower the signal
How it was run: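 After a 24 h chemical treatment, transiently transfected HepG2 cells were lysed for RNA; reporter transcripts were quantified by fluorescent RT-PCR and capillary electrophoresis, normalised to DMSO.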

[8] = ATG_E_Box_CIS: Attagene CIS-FACTORIAL HepG2 Assay for human Enhancer Box (E-box) (AID 2282936); conditions: HepG2 E-box cis-reporter transcription, actives raise or lower the signal
How it was run: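 Endogenous transcription factor activity was sensed in human HepG2 liver cells through transfected cis-promoter reporter units. After 24 h of dosing, total RNA was reverse-transcribed and reporter cDNA resolved by capillary electrophoresis.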

[9] = ATG_M_61_CIS: Attagene CIS-FACTORIAL HepG2 Assay for M61 Transcription Factor (Internal Marker) (AID 2282937); conditions: HepG2 Attagene CIS-FACTORIAL M61 internal marker reporter; actives raise or lower the signal
How it was run: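 Fluorescence from labelled cDNA fragments, separated by capillary electrophoresis, quantifies reporter induction. HepG2 cells bearing transiently transfected cis-promoter MRTUs were incubated with test chemical for 24 h; DMSO defined baseline for gain/loss fitting.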

[10] = ATG_EGR_CIS: Attagene CIS-FACTORIAL HepG2 Assay for human Early Growth Response 1 (EGR1) (AID 2282938); conditions: HepG2 Attagene CIS-FACTORIAL EGR reporter mRNA; actives raise or lower the signal
How it was run: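 Cell-based multiplex transcription assay: HepG2 carrying transfected cis-element reporter units, 24 h chemical treatment. Fluorescence from capillary electrophoresis of RT-PCR products gives mRNA levels; fitting is bidirectional relative to DMSO.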

[11] = ATG_M_19_CIS: Attagene CIS-FACTORIAL HepG2 Assay for M19 Transcription Factor (Internal Marker) (AID 2282939); conditions: HepG2 Attagene CIS-FACTORIAL M19 internal marker reporter; actives raise or lower the signal
How it was run: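 In this multiplexed cell assay, transiently transfected HepG2 reporter units report endogenous transcription-factor activity; after 24 hours of treatment, labelled reporter cDNA fragments are quantified by capillary electrophoresis and fitted bidirectionally against DMSO.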

[12] = ATG_ERE_CIS: Attagene CIS-FACTORIAL HepG2 Assay for Estrogen Response Element (ERE) (AID 2282940); conditions: HepG2 ERE cis-reporter, Attagene RNA transcript; actives raise or lower the signal
How it was run: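 Measuring endogenous transcription factor output, the assay doses transfected HepG2 cells for 24 hours and quantifies reporter transcripts by fluorescent RT-PCR and capillary electrophoresis, with DMSO as baseline.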

[13] = ATG_Ets_CIS: Attagene CIS-FACTORIAL HepG2 Assay for human Erythroblast Transformation Specific (ETS) (AID 2282941); conditions: HepG2 ETS cis-reporter transcription; AC50: actives raise or lower the signal unless noted; outcome: actives raise or lower the signal unless noted
How it was run: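 Cis-regulated reporter mRNA induction in HepG2 (transient transfection), 24 h exposure, RT-PCR plus capillary electrophoresis detection; DMSO serves as negative control and baseline.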

[14] = target: Hepatocyte nuclear factor 3-beta (Homo sapiens) (UniProt Q9Y261); assay: ATG_FoxA2_CIS: Attagene CIS-FACTORIAL HepG2 Assay for human Forkhead box A2 (FOXA2) (AID 2282942); conditions: HepG2 cis-reporter transcription factor activity, 24 h; actives raise or lower the signal
How it was run: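 In transiently transfected human HepG2 cells, promoter-driven reporter mRNA levels after 24 h chemical exposure are determined via RT-PCR with capillary electrophoresis. DMSO serves as baseline for bidirectional fitting.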

[15] = ATG_FoxO_CIS: Attagene CIS-FACTORIAL HepG2 Assay for human Forkhead box O (FoxO) (AID 2282943); conditions: HepG2 Attagene cis-reporter, FoxO element, mRNA; actives raise or lower the signal
How it was run: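 24 h chemical exposure, HepG2 with transient cis-MRTU transfection. RNA extraction, oligo(dT) RT, reporter-specific PCR, primer-extension labelling, HpaI digestion, CE fragment analysis; bidirectional fit, DMSO baseline.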

[16] = ATG_GATA_CIS: Attagene CIS-FACTORIAL HepG2 Assay for human GATA Binding Protein (AID 2282944); conditions: HepG2 GATA cis-element reporter, Attagene multiplex mRNA; actives raise or lower the signal
How it was run: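 Measures endogenous transcription factor-driven reporter mRNA in HepG2 cells transiently carrying cis-regulated constructs. 24 h dosing; RNA via oligo(dT) reverse transcription, PCR, HpaI digestion, capillary electrophoresis; fitted relative to DMSO.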

[17] = ATG_GLI_CIS: Attagene CIS-FACTORIAL HepG2 Assay for human Zinc Finger Protein GLI1 (AID 2282945); conditions: HepG2, Attagene cis-factorial reporter mRNA, GLI element; actives raise or lower the signal
How it was run: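 HepG2 cells transiently transfected with cis-promoter multiplexed reporter units report endogenous transcription factor activity. After 24 h chemical exposure, reporter mRNA was quantified by RT-PCR, 6-FAM labelling, HpaI digestion and capillary electrophoresis, with bidirectional fitting against DMSO.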

[18] = target: Bile acid receptor (Homo sapiens) (UniProt Q96RI1); assay: ATG_IR1_CIS: Attagene CIS-FACTORIAL HepG2 Assay for human Nuclear Receptor Subfamily 1 Group H Member 4 (NR1H4), IR1 submotif (AID 2282946); conditions: IR1 reporter transcription, actives raise or lower the signal
How it was run: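 Readout: reporter transcript levels by RT-PCR with fluorescent capillary electrophoresis, from HepG2 cells transiently transfected with multiplexed cis-regulated reporters and dosed 24 h. Gain- or loss-of-signal fitted versus DMSO negative control.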

[19] = target: Retinoic acid receptor alpha (Homo sapiens) (UniProt P10276); assay: ATG_DR5_RAR_CIS: Attagene CIS-FACTORIAL HepG2 Assay for human Retinoic Acid Receptor Alpha (RARE), DR5 submotif (AID 2282934); conditions: HepG2 Attagene cis-factorial RARE DR5 reporter, mRNA; actives raise or lower the signal
How it was run: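 Transfected HepG2 reporter cells are exposed to chemicals for 24 h. Then RNA is extracted and the DR5 element reporter transcript is measured by RT-PCR and capillary electrophoresis, with bidirectional curve fitting relative to DMSO.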

[20] = target: Transcription factor E2F1 (Homo sapiens) (UniProt Q01094); assay: ATG_E2F_CIS: Attagene CIS-FACTORIAL HepG2 Assay for human E2F Transcription Factor 1 (AID 2282935); conditions: HepG2 Attagene cis-reporter, E2F reporter RNA transcripts; actives raise or lower the signal
How it was run: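 First, HepG2 cells were transfected with reporter transcription units. Next, they were dosed for 24 h. Then RNA was isolated, converted to cDNA, PCR-amplified, FAM-labeled, HpaI-digested and analyzed by capillary electrophoresis.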

Measured: AC50

CCAAT/enhancer-binding protein beta (Homo sapiens), sequence (P17676 whole entry, looked up, the tested form may be a part): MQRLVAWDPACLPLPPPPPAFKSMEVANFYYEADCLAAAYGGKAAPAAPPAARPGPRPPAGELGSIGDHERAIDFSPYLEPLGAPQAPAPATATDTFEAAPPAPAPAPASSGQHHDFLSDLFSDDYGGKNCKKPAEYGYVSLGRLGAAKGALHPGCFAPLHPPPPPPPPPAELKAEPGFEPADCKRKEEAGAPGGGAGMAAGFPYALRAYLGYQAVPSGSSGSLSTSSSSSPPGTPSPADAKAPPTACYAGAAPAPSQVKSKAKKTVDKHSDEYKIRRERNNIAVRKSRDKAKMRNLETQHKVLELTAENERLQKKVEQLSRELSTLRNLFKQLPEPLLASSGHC
Aryl hydrocarbon receptor (Homo sapiens), sequence (P35869 whole entry, looked up): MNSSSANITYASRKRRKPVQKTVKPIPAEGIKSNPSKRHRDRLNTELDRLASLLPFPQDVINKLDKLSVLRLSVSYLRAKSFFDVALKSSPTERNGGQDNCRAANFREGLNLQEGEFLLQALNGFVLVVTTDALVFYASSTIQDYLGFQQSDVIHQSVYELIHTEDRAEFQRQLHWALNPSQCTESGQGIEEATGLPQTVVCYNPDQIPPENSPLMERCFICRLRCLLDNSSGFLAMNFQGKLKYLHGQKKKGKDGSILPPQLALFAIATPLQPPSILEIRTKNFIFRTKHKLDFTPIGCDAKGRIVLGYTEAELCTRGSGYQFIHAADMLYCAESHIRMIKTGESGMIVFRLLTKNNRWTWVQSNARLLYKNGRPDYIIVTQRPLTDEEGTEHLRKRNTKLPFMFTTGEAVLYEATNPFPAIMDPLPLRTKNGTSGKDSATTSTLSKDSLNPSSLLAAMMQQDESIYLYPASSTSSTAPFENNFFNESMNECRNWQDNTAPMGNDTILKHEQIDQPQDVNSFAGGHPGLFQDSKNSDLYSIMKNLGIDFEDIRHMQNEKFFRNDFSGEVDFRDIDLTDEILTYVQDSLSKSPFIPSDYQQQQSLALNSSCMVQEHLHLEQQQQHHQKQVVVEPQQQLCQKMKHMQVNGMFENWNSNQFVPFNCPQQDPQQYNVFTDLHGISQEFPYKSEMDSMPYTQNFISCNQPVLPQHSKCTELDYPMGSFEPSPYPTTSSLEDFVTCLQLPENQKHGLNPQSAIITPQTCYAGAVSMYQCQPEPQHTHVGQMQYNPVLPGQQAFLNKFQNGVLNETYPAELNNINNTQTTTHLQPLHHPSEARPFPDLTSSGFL
Transcription factor E2F1 (Homo sapiens), sequence (Q01094 whole entry, looked up): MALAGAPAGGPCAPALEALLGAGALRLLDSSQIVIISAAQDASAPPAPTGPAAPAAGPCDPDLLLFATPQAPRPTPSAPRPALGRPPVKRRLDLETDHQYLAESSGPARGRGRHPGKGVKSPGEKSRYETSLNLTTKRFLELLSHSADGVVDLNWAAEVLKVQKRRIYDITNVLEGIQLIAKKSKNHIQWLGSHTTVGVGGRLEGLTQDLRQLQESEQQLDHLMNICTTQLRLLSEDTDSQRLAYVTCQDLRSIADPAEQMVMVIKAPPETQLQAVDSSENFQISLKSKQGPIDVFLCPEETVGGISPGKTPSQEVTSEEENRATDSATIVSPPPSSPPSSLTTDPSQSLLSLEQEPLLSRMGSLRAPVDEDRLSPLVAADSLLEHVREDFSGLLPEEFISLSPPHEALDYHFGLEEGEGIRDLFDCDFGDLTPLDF
Retinoic acid receptor alpha (Homo sapiens), sequence (P10276 whole entry, looked up): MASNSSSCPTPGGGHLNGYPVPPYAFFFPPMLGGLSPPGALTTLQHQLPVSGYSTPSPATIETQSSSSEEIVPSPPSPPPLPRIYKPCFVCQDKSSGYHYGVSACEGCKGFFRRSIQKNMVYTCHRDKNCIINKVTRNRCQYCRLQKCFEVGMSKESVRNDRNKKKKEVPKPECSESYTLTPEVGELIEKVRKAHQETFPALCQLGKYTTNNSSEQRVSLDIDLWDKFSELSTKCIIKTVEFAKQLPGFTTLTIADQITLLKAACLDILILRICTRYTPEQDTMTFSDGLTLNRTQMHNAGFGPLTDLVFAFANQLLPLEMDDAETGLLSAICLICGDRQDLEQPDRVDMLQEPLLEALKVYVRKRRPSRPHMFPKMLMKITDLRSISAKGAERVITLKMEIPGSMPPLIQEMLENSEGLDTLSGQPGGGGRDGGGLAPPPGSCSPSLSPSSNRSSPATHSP
Bile acid receptor (Homo sapiens), sequence (Q96RI1 whole entry, looked up): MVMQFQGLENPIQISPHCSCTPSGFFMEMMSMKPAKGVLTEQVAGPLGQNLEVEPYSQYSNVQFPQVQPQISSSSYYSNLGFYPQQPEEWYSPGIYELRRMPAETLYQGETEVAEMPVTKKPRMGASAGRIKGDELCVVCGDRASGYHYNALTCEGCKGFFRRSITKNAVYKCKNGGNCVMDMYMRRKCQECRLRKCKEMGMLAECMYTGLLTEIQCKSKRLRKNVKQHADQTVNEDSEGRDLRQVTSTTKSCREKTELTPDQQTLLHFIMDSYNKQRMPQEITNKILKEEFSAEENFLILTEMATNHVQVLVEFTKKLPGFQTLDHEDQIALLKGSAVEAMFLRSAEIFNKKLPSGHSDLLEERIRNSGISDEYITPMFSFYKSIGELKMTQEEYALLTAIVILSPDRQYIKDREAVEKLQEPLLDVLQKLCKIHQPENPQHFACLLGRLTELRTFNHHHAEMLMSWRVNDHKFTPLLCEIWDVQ
Hepatocyte nuclear factor 3-beta (Homo sapiens), sequence (Q9Y261 whole entry, looked up): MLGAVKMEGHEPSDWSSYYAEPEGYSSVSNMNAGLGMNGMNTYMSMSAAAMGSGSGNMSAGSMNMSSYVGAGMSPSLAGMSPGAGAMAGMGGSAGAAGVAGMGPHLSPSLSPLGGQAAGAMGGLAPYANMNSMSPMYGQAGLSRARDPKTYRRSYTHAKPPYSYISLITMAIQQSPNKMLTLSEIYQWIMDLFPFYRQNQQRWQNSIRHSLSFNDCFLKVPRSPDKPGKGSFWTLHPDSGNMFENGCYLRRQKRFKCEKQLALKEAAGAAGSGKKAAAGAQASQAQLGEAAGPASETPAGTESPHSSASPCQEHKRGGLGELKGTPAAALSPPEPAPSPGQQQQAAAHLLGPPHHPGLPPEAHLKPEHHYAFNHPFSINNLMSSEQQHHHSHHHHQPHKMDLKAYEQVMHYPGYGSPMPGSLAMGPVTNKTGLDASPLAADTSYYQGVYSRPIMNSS

C=CC(F)(F)C(F)(F)C(F)(F)C(F)(F)F
inactive: [1] | [2] | [3] | [4] | [5] | [6] | [7] | [8] | [9] | [10] | [11] | [12] | [13] | [14] | [15] | [16] | [17] | [18]

Cc1cncc(C)c1
inactive: [1] | [2] | [3] | [4] | [5] | [6] | [7] | [19] | [8] | [10] | [11] | [12] | [14] | [16] | [18]

CCCC=O
inactive: [1] | [2] | [3] | [4] | [5] | [6] | [7] | [20] | [8] | [9] | [10] | [13] | [14] | [15] | [16]

FCOC(C(F)(F)F)C(F)(F)F
inactive: [1] | [2] | [3] | [4] | [5] | [7] | [19] | [20] | [8] | [10] | [12] | [13] | [14] | [16] | [17] | [18]

O=C(C=C(O)C(F)(F)F)C(F)(F)F
inactive: [1] | [2] | [3] | [4] | [5] | [7] | [19] | [8] | [10] | [11] | [12] | [13] | [14] | [16] | [17] | [18]

Oc1c(Cl)ccc(Cl)c1Cl
active: [4] 68.3 µM
inactive: [1] | [2] | [3] | [5] | [7] | [19] | [20] | [8] | [9] | [10] | [11] | [12] | [13] | [14] | [16] | [17] | [18]

CC=O
inactive: [1] | [2] | [3] | [4] | [5] | [7] | [19] | [20] | [8] | [10] | [11] | [12] | [13] | [14] | [15] | [17] | [18]

COCN(COC)c1nc(N(COC)COC)nc(N(COC)COC)n1
inactive: [1] | [2] | [3] | [4] | [5] | [7] | [19] | [8] | [9] | [10] | [11] | [13] | [14] | [15] | [16] | [17] | [18]
active: [12] 23.7 µM
